# Data reported in the supplement of paper PMC8728848.
# Many of the other results were omitted from the sample, so the strongest signals are more common in it than they were.
# How the values were obtained:
# Experiment in all cases: glycan array binding signal (z-score within array); higher = stronger binding
# Conditions in all cases: glycan notation: IUPAC condensed, linker removed
# Fuc(a1-2)Gal(b1-4)Glc6S = target: Fuc(a1-2)Gal(b1-4)Glc6S
# Outline: (§1)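 Arrays were curated from the Consortium for Functional Glycomics database, 3228 in total, and kept only where the protein sequence was available. Binding is expressed as a within-array Z-score. This score was averaged across arrays of the same protein sequence at different concentrations or buffers and across linkers, and negative values can be read as non-binding.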
# [1] = target: Fuc(a1-2)Gal(b1-4)GlcNAc(b1-2)Man
# Outline: as §1
# [2] = target: Fuc(a1-2)Gal(b1-4)GlcNAc(b1-2)Man(a1-3)[Fuc(a1-2)Gal(b1-4)GlcNAc(b1-2)Man(a1-6)]Man(b1-4)GlcNAc(b1-4)[Fuc(a1-6)]GlcNAc
# Outline: as §1
# [3] = target: Fuc(a1-2)[Gal(a1-3)]Gal(b1-3)GlcNAc(b1-2)Man(a1-3)[Fuc(a1-2)[Gal(a1-3)]Gal(b1-3)GlcNAc(b1-2)Man(a1-6)]Man(b1-4)GlcNAc(b1-4)GlcNAc
# Outline: as §1
# [4] = target: Fuc(a1-2)[GalNAc(a1-3)]Gal(b1-4)GlcNAc
# Outline: as §1
# [5] = target: Fuc(a1-2)[GalNAc(a1-3)]Gal(b1-4)GlcNAc(b1-3)Gal(b1-4)GlcNAc(b1-3)Gal(b1-4)GlcNAc
# Outline: as §1
# Gal(a1-3)Gal(b1-3)GlcNAc = target: Gal(a1-3)Gal(b1-3)GlcNAc
# Outline: as §1
# [6] = target: Gal(a1-3)Gal(b1-3)GlcNAc(b1-3)GalNAc
# Outline: as §1
# [7] = target: Gal(a1-3)Gal(b1-4)GlcNAc(b1-2)Man(a1-3)[Gal(a1-3)Gal(b1-4)GlcNAc(b1-2)Man(a1-6)]Man(b1-4)GlcNAc(b1-4)GlcNAc
# Outline: as §1
# [8] = target: Gal(a1-3)Gal(b1-4)[Fuc(a1-3)]GlcNAc(b1-2)Man(a1-3)[Gal(a1-3)Gal(b1-4)[Fuc(a1-3)]GlcNAc(b1-2)Man(a1-6)]Man(b1-4)GlcNAc(b1-4)GlcNAc
# Outline: as §1
# [9] = target: Gal(a1-3)[Gal(a1-4)]Gal(b1-4)GlcNAc
# Outline: as §1
# [10] = target: Gal(a1-4)Gal(b1-4)GlcNAc(b1-2)Man(a1-3)[Gal(a1-4)Gal(b1-4)GlcNAc(b1-2)Man(a1-6)]Man(b1-4)GlcNAc(b1-4)GlcNAc
# Outline: as §1
# Gal(b1-2)Gal = target: Gal(b1-2)Gal
# Outline: as §1
# [11] = target: Gal(b1-3)GalNAc(b1-4)Gal(b1-4)Glc
# Outline: as §1
# Gal(b1-3)GlcNAc = target: Gal(b1-3)GlcNAc
# Outline: as §1
# [12] = target: Gal(b1-3)GlcNAc(b1-3)Gal(b1-4)GlcNAc(b1-2)[Gal(b1-3)GlcNAc(b1-3)Gal(b1-4)GlcNAc(b1-6)]Man(a1-6)[Gal(b1-3)GlcNAc(b1-3)Gal(b1-4)GlcNAc(b1-2)Man(a1-3)]Man(b1-4)GlcNAc(b1-4)[Fuc(a1-6)]GlcNAc
# Outline: as §1
# [13] = target: Gal(b1-3)GlcNAc(b1-3)Gal(b1-4)[Fuc(a1-3)]GlcNAc
# Outline: as §1
# Gal(b1-4)GlcNAc = target: Gal(b1-4)GlcNAc
# Outline: as §1
# [14] = target: Gal(b1-4)GlcNAc(b1-3)Gal(b1-3)GlcNAc
# Outline: as §1
# [15] = target: Gal(b1-4)GlcNAc(b1-3)Gal(b1-4)Glc
# Outline: as §1
# [16] = target: Gal(b1-4)GlcNAc(b1-3)Gal(b1-4)GlcNAc(b1-3)Gal(b1-4)GlcNAc(b1-3)Gal(b1-4)GlcNAc(b1-2)Man(a1-3)[Gal(b1-4)GlcNAc(b1-3)Gal(b1-4)GlcNAc(b1-3)Gal(b1-4)GlcNAc(b1-3)Gal(b1-4)GlcNAc(b1-2)Man(a1-6)]Man(b1-4)GlcNAc(b1-4)GlcNAc
# Outline: as §1
# [17] = target: Gal(b1-4)GlcNAc(b1-3)Gal(b1-4)GlcNAc(b1-3)GalNAc
# Outline: as §1
# [18] = target: Gal(b1-4)GlcNAc(b1-3)[Gal(b1-4)GlcNAc(b1-6)]Gal(b1-4)GlcNAc
# Outline: as §1
# [19] = target: Gal(b1-4)GlcNAc(b1-6)GalNAc
# Outline: as §1
# [20] = target: GalNAc(a1-3)GalNAc(b1-3)Gal(a1-4)Gal(b1-4)GlcNAc
# Outline: as §1
# [21] = target: GalNAc(b1-3)Gal(a1-4)Gal(b1-4)GlcNAc
# Outline: as §1
# GalNAc(b1-4)Gal(b1-4)Glc = target: GalNAc(b1-4)Gal(b1-4)Glc
# Outline: as §1
# GalNAc6S(b1-4)GlcNAc = target: GalNAc6S(b1-4)GlcNAc
# Outline: as §1
# [22] = target: GlcNAc(a1-3)Gal(b1-4)GlcNAc
# Outline: as §1
# [23] = target: GlcNAc(b1-2)Gal(b1-3)GalNAc
# Outline: as §1
# [24] = target: GlcNAc(b1-3)Gal(b1-4)GlcNAc(b1-3)Gal(b1-4)GlcNAc(b1-3)Gal(b1-4)GlcNAc(b1-3)Gal(b1-4)GlcNAc(b1-2)Man(a1-3)[GlcNAc(b1-3)Gal(b1-4)GlcNAc(b1-3)Gal(b1-4)GlcNAc(b1-3)Gal(b1-4)GlcNAc(b1-3)Gal(b1-4)GlcNAc(b1-2)Man(a1-6)]Man(b1-4)GlcNAc(b1-4)GlcNAc
# Outline: as §1
# [25] = target: GlcNAc(b1-3)Gal(b1-4)GlcNAc(b1-3)Gal(b1-4)GlcNAc(b1-3)GalNAc
# Outline: as §1
# [26] = target: GlcNAc(b1-4)Gal(b1-4)GlcNAc
# Outline: as §1
# [27] = target: GlcNAc(b1-4)GlcNAc(b1-4)GlcNAc(b1-4)GlcNAc(b1-4)GlcNAc
# Outline: as §1
# [28] = target: Man(a1-3)[Man(a1-6)]Man(a1-6)[Man(a1-3)]Man(b1-4)GlcNAc(b1-4)GlcNAc
# Outline: as §1
# [29] = target: Neu5Ac(a2-3)Gal(b1-3)GalNAc
# Outline: as §1
# [30] = target: Neu5Ac(a2-3)Gal(b1-3)GlcNAc(b1-2)Man(a1-3)[GlcNAc(b1-4)][Neu5Ac(a2-3)Gal(b1-3)GlcNAc(b1-2)Man(a1-6)]Man(b1-4)GlcNAc(b1-4)GlcNAc
# Outline: as §1
# [31] = target: Neu5Ac(a2-3)Gal(b1-3)[Fuc(a1-4)]GlcNAc(b1-3)Gal(b1-3)[Fuc(a1-4)]GlcNAc
# Outline: as §1
# [32] = target: Neu5Ac(a2-3)Gal(b1-4)GlcNAc(b1-2)Man
# Outline: as §1
# [33] = target: Neu5Ac(a2-3)Gal(b1-4)GlcNAc(b1-3)Gal(b1-4)GlcNAc(b1-3)Gal(b1-4)GlcNAc(b1-2)Man(a1-3)[Neu5Ac(a2-3)Gal(b1-4)GlcNAc(b1-3)Gal(b1-4)GlcNAc(b1-3)Gal(b1-4)GlcNAc(b1-2)Man(a1-6)]GalNAc
# Outline: as §1
# [34] = target: Neu5Ac(a2-3)Gal(b1-4)GlcNAc(b1-6)GalNAc
# Outline: as §1
# [35] = target: Neu5Ac(a2-3)Gal(b1-4)GlcNAc6S
# Outline: as §1
# [36] = target: Neu5Ac(a2-3)Gal(b1-4)[Fuc(a1-3)]GlcNAc(b1-6)[Gal(b1-3)]GalNAc
# Outline: as §1
# [37] = target: Neu5Ac(a2-3)Gal(b1-4)[Fuc(a1-3)]GlcNAc(b1-6)[Neu5Ac(a2-3)Gal(b1-3)]GalNAc
# Outline: as §1
# [38] = target: Neu5Ac(a2-3)[GalNAc(b1-4)]Gal(b1-4)GlcNAc(b1-3)GalNAc
# Outline: as §1
# [39] = target: Neu5Ac(a2-6)Gal(b1-4)GlcNAc(b1-2)Man(a1-3)[GlcNAc(b1-4)][Neu5Ac(a2-6)Gal(b1-4)GlcNAc(b1-2)Man(a1-6)]Man(b1-4)GlcNAc(b1-4)GlcNAc
# Outline: as §1
# [40] = target: Neu5Ac(a2-6)Gal(b1-4)GlcNAc(b1-3)Gal(b1-4)GlcNAc(b1-2)Man(a1-3)[Neu5Ac(a2-6)Gal(b1-4)GlcNAc(b1-3)Gal(b1-4)GlcNAc(b1-2)Man(a1-6)]GalNAc
# Outline: as §1
# [41] = target: Neu5Ac(a2-6)Gal(b1-4)GlcNAc(b1-3)Gal(b1-4)GlcNAc(b1-3)GalNAc
# Outline: as §1
# [42] = target: Neu5Ac(a2-6)GalNAc(b1-4)GlcNAc
# Outline: as §1
# [43] = target: Neu5Ac(a2-8)Neu5Gc(a2-3)Gal(b1-4)GlcNAc
# Outline: as §1
binder,measurement,setting,value
PV12658A-bvu-496-32-496 (Bacteroides vulgatus) (protein) DLDGAITTPAAVELALNGIYYSLPGNGFNVIFPTVSGSFKAGTMWRQEIVSAGNAVYYSERMLPTLSFSDATEWDADYAVIKNANFLETACNRMSDGEFSGNRRAEVLGEIAYLRALAYFNILVRYCEFWDMNSEYGVVMRNEAPSVSNALKARSSVADSYQYILDQLEIAIEKAPDWKKLSQASKEAAKALKARVLLYAGKYTEAVAAVNDAIDTNSPLPEANYGDVFDKFSTTKEILFARVFDQKDATNTSTRQQCYGNSPTKKQGYWGPTNEYVELVGDDPRADAIFSKVDSLMDSRSSAVAYNLKSVKKLLNDANDMPVIFSRVSELYLIKAEALYRSGASISEAYAPIRKLRERAGAEIILPANNEELETAIFNEWMLELSFENWHEWFAMIRFAGYTEKPDFTRLLALNKTLREALEKEYEKSEAQGDNYYQRIIDRRIDAIPSSEISSNLECKQNPGY,glycan array binding signal (z-score),Fuc(a1-2)Gal(b1-4)Glc6S,-0.163
same,glycan array binding signal (z-score),[1],-0.199
same,glycan array binding signal (z-score),[2],0.201
same,glycan array binding signal (z-score),[3],3.63
same,glycan array binding signal (z-score),[4],-0.36
same,glycan array binding signal (z-score),[5],0.133
same,glycan array binding signal (z-score),Gal(a1-3)Gal(b1-3)GlcNAc,3.81
same,glycan array binding signal (z-score),[6],-0.252
same,glycan array binding signal (z-score),[7],4.55
same,glycan array binding signal (z-score),[8],0.883
same,glycan array binding signal (z-score),[9],1.73
same,glycan array binding signal (z-score),[10],7.57
same,glycan array binding signal (z-score),Gal(b1-2)Gal,-0.301
same,glycan array binding signal (z-score),[11],0.963
same,glycan array binding signal (z-score),Gal(b1-3)GlcNAc,-0.316
same,glycan array binding signal (z-score),[12],6.34
same,glycan array binding signal (z-score),[13],-0.533
same,glycan array binding signal (z-score),Gal(b1-4)GlcNAc,-0.258
same,glycan array binding signal (z-score),[14],-0.494
same,glycan array binding signal (z-score),[15],-0.266
same,glycan array binding signal (z-score),[16],5.64
same,glycan array binding signal (z-score),[17],3.98
same,glycan array binding signal (z-score),[18],0.41
same,glycan array binding signal (z-score),[19],-0.393
same,glycan array binding signal (z-score),[20],-0.573
same,glycan array binding signal (z-score),[21],-0.363
same,glycan array binding signal (z-score),GalNAc(b1-4)Gal(b1-4)Glc,-0.027
same,glycan array binding signal (z-score),GalNAc6S(b1-4)GlcNAc,-0.216
same,glycan array binding signal (z-score),[22],-0.069
same,glycan array binding signal (z-score),[23],-0.342
same,glycan array binding signal (z-score),[24],0.265
same,glycan array binding signal (z-score),[25],0.161
same,glycan array binding signal (z-score),[26],-0.358
same,glycan array binding signal (z-score),[27],-0.447
same,glycan array binding signal (z-score),[28],0.012
same,glycan array binding signal (z-score),[29],-0.233
same,glycan array binding signal (z-score),[30],-0.433
same,glycan array binding signal (z-score),[31],-0.275
same,glycan array binding signal (z-score),[32],-0.265
same,glycan array binding signal (z-score),[33],7.6
same,glycan array binding signal (z-score),[34],-0.479
same,glycan array binding signal (z-score),[35],-0.525
same,glycan array binding signal (z-score),[36],4.21
same,glycan array binding signal (z-score),[37],-0.336
same,glycan array binding signal (z-score),[38],-0.198
same,glycan array binding signal (z-score),[39],-0.152
same,glycan array binding signal (z-score),[40],10.6
same,glycan array binding signal (z-score),[41],-0.476
same,glycan array binding signal (z-score),[42],-0.163
same,glycan array binding signal (z-score),[43],5.59
